Test [1] concerns Plasmodium falciparum Sir2 (PF13_0152, Sir2A). The test can be described thus: Plasmodium falciparum Sir2A binding compounds – biochemical, small-molecule microarray, 635 nm fluorescence, primary screen (AID 1098).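 Further: score merges spot fluorescence intensity with its signal-to-noise ratio.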 Conditions: fluorescence 635 nm, higher = more signal.
Test [2] in a line: probe aDKK1 binding to arrayed compounds – biochemical, biotinylated probe, 635/667 nm fluorescence, primary screen (AID 1099).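 Further: score merges 667nm spot fluorescence with signal to noise across triplicate slides.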 To be noted: small-molecule microarray, higher = more signal.
Test [3] can be described thus: probe aCHRDL2 binding to arrayed compounds – biochemical, biotinylated probe, 635/667 nm fluorescence, primary screen (AID 1100). Conditions: small-molecule microarray, higher = more signal.
Test [4] can be described thus: change in splice reporter luminescence, either direction, cell-based, HEK293, spliceosome inhibition project, primary screen (AID 1101).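 Further: HEK293 cells carrying a splicing-competent luciferase reporter gene; test concentration not given here.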 To be noted: HEK293 splicing luciferase reporter, 24 h, higher = more signal, called active from +8 up or from −8 down. A general note: In a reporter assay the amount or activity of a reporter protein is the signal.
Test [5] addresses Fibroblast growth factor 10 (Homo sapiens) (UniProt O15520). The test can be described thus: compounds binding fibroblast growth factor 10 – biochemical, small-molecule microarray, 635 nm fluorescence, primary screen (AID 1102). To be noted: FGF10 binding, fluorescence 635 nm, higher = more signal.
Test [6] deals with glycogen synthase kinase-3 (GSK3A per assay name; protocol says GSK3B). The test can be described thus: compounds binding glycogen synthase kinase-3 – biochemical, small-molecule microarray, 635 nm fluorescence, GSK3A, primary screen (AID 1103). Further: the record names both GSK3A and GSK3B. To be noted: fluorescence 635 nm, higher = more signal.
The target of test [7] is Epidermal growth factor receptor (Homo sapiens) (UniProt P00533). The test can be described thus: compounds binding epidermal growth factor receptor – biochemical, small-molecule microarray, 635 nm fluorescence, primary screen (AID 1104).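 Further: score merges 667 nm emission intensity with spot signal to noise over triplicate slides.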 To be noted: EGFR binding, higher = more signal.
Test [8] concerns the target Follistatin-related protein 3 (Homo sapiens) (UniProt O95633). The test can be described thus: compounds binding follistatin-related protein 3 – biochemical, small-molecule microarray, 635 nm fluorescence, primary screen (AID 1105).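 Further: score merges emission near 667 nm and signal to noise per printed spot across three slides.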 Conditions: FSTL3 binding, higher = more signal.
In test [9] the target is Dickkopf-related protein 1 (Homo sapiens) (UniProt O94907). Put plainly: small molecules binding DKK1 protein – biochemical, small-molecule microarray, 635 nm fluorescence scan, primary screen (AID 1106).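 Further: score merges emission near 667 nm with signal to noise over three replicate slides.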 To be noted: higher = more signal.
Test [10] has as its system Inhibin beta A chain (activin A). The test can be described thus: small molecules binding activin A – biochemical, small-molecule microarray, 635 nm fluorescence scan, primary screen (AID 1107).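 Further: mouse activin A protein probed at 4.33 µg/mL on printed slides; score merges bound-protein fluorescence near 667 nm with spot signal-to-noise.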 To be noted: INHBA, higher = more signal.
In test [11] the test system is Human papillomavirus type 1a protein E7 (residues 44-93). The test can be described thus: small molecules binding HPV E7 44-93 – biochemical, small-molecule microarray, residues 44-93, 635 nm fluorescence, primary screen (AID 1108).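 Further: E7 fragment applied at 1 µg/mL in TBST for 1 h at 4 C; score combines spot fluorescence with its signal to noise ratio.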 To be noted: fluorescence 635 nm, higher = more signal.
The nature of test [12]: hepatitis C replication reporter changes, two-sided – Huh7 cells, luciferase reporter, HCV replication inhibitor project, primary screen (AID 1109).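 Further: huh7 hepatoma cells harbouring a luciferase neomycin HCV replicon reporter; luciferase luminescence as measure of HCV replicon replication; test concentration not given here.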 Conditions: Huh7 HCV replicon luciferase reporter, 48 h; higher = more signal.
For test [13], the target named is Left-right determination factor 2 (Homo sapiens) (UniProt O00292). The test can be described thus: small molecules binding LEFTY2 protein – biochemical, small-molecule microarray, 635 nm fluorescence scan, primary screen (AID 1110). To be noted: higher = more signal.
In test [14] the target is Calmodulin-1 (Homo sapiens) (UniProt P0DP23). The test can be described thus: small molecules binding calmodulin-1 with EGTA – biochemical, small-molecule microarray, Cy5-labelled CALM1, profiling panel (AID 1111).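 Further: labelled calmodulin applied in Tris saline Tween buffer holding calcium plus EGTA and DTT.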 Conditions: Cy5-CALM1 binding fluorescence, higher = more signal.
Test [15] has the same target. Put plainly: small molecules binding Ca-loaded calmodulin-1 – biochemical, small-molecule microarray, Cy5-labelled CALM1, plus calcium, artefact control for SMM control-protein annotation, profiling panel (AID 1112).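 Further: score merges spot fluorescence with signal to noise from triplicate slides.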 To be noted: Cy5-CALM1 binding fluorescence, higher = more signal.
Test [16] in a line: probe aWnt5a binding to arrayed compounds – biochemical, biotinylated probe, 635/667 nm fluorescence, primary screen (AID 1113).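 Further: score merges 667 nm fluorescence intensity with signal-to-noise per printed feature.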 To be noted: small-molecule microarray, higher = more signal.
Test [17] can be described thus: probe aShh binding to arrayed compounds – biochemical, biotinylated probe, 635/667 nm fluorescence, primary screen (AID 1114).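 Further: probe is biotin-labelled aShh protein from a stem cell growth factor screen; measures binding of labelled protein to compounds printed on the slide; score merges feature fluorescence at 667 nm with signal-to-noise.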 To be noted: small-molecule microarray, higher = more signal.
A short description of test [18]: probe aNog binding to arrayed compounds – biochemical, biotinylated probe, 635/667 nm fluorescence, primary screen (AID 1115).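 Further: probe is biotinylated aNog protein used at 0.15 µg/mL for 1 h at 4 C; z-score combines 667 nm fluorescence of each spot with its signal to noise.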 Conditions: small-molecule microarray, higher = more signal.
For test [19], the target named is Torsin-1A-interacting protein 1 (Homo sapiens) (UniProt Q5JTV8). The test can be described thus: compound microarray binding of lysate hLAP1 – cell lysate, small-molecule microarray, COS7 lysate, 635/667 nm fluorescence, primary screen (AID 1116). Conditions: 635 nm fluorescence, higher = more signal.
The target in test [20] is Alpha-bungarotoxin (Bungarus multicinctus) (UniProt P60615). Put plainly: compounds binding labelled alpha-BTX control protein – biochemical, small-molecule microarray, Alexa647 label, 635/667 nm fluorescence, artefact control for SMM control protein annotation, profiling panel (AID 1117). To be noted: alpha-BTX-A647 binding fluorescence, higher = more signal.

Activity calls are given as the source filed them.

Sequence of Alpha-bungarotoxin (Bungarus multicinctus) (P60615 whole entry, looked up): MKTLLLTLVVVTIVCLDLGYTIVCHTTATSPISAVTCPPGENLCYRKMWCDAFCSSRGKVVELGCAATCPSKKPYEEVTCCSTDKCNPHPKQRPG
Sequence of Torsin-1A-interacting protein 1 (Homo sapiens) (Q5JTV8 whole entry, looked up): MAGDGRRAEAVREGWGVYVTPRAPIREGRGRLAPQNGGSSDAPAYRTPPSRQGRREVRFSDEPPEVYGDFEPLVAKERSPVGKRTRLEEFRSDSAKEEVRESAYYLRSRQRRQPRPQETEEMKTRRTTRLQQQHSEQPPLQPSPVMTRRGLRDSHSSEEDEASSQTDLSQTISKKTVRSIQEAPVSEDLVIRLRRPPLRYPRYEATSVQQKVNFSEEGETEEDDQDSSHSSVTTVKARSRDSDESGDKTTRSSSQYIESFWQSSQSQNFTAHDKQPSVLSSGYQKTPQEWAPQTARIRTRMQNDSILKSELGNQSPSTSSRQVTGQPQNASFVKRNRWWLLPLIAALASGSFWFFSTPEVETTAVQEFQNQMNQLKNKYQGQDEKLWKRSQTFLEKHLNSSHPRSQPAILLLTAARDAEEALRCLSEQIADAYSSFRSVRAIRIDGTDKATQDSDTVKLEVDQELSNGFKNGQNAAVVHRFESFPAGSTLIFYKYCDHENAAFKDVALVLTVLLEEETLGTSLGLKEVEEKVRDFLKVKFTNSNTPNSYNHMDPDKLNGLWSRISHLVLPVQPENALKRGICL
Sequence of Follistatin-related protein 3 (Homo sapiens) (O95633 whole entry, looked up): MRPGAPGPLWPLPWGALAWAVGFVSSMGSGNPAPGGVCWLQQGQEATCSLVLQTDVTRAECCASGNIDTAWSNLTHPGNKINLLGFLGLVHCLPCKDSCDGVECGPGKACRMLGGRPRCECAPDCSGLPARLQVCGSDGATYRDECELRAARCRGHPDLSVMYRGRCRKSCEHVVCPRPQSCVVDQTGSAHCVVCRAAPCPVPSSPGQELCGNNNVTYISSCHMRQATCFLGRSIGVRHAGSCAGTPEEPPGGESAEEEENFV
Sequence of Left-right determination factor 2 (Homo sapiens) (O00292 whole entry, looked up): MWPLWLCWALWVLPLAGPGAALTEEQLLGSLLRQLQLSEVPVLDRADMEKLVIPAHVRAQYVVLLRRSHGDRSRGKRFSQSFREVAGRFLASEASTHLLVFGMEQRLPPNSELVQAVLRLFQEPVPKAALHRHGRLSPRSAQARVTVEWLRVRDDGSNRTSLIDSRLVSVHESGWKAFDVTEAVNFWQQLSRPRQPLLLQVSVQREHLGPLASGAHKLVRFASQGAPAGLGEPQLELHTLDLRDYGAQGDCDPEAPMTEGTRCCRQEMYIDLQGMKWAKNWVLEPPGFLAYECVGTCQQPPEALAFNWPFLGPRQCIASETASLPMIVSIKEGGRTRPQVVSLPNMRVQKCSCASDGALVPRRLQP
Sequence of Fibroblast growth factor 10 (Homo sapiens) (O15520 whole entry, looked up): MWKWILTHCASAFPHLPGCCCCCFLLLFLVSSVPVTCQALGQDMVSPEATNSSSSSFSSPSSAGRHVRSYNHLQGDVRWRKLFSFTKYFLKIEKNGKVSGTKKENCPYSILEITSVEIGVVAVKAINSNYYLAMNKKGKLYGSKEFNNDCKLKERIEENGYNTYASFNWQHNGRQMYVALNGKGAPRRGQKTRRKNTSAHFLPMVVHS
Sequence of Dickkopf-related protein 1 (Homo sapiens) (O94907 whole entry, looked up): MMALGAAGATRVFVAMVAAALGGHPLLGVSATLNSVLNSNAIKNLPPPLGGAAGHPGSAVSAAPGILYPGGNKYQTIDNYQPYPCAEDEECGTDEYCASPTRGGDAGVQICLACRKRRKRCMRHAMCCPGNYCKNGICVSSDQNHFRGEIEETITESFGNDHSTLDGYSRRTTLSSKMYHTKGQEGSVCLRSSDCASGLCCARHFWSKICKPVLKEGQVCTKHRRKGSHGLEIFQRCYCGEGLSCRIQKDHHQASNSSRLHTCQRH
Sequence of Epidermal growth factor receptor (Homo sapiens) (P00533 whole entry, looked up): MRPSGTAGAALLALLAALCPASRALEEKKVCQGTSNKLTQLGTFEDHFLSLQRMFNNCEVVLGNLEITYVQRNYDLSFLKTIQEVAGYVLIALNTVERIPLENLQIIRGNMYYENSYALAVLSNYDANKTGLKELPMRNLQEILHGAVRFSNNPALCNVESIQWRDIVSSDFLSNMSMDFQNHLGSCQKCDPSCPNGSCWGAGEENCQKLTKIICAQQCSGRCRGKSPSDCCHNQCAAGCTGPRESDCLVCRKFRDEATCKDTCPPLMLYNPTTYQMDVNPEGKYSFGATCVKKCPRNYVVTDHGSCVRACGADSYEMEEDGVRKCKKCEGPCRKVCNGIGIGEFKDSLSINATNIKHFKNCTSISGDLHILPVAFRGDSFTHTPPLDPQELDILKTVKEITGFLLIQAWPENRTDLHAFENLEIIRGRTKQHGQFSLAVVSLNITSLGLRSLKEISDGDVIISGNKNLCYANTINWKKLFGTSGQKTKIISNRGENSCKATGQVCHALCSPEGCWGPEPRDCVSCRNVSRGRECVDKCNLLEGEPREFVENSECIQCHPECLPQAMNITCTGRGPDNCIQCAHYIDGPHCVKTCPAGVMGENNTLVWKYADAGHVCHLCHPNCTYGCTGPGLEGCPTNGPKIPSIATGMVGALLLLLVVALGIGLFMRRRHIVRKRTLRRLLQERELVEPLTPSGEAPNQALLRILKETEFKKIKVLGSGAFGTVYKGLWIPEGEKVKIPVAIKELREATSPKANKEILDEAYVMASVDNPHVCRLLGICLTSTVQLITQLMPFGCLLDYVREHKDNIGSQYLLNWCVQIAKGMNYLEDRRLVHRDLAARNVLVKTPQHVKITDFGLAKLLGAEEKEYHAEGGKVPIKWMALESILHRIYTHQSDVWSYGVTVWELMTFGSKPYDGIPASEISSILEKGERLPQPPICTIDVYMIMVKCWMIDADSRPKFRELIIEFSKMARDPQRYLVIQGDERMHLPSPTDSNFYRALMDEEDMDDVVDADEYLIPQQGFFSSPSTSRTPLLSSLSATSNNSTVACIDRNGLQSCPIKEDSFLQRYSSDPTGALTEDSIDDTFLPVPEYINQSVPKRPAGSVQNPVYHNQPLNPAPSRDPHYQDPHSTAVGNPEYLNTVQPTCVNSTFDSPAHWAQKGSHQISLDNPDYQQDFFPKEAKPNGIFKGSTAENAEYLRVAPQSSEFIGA

Consider `CC(C)CNC(=O)[C@@H]1c2ccccc2C(=O)N(Cc2cc(C(F)(F)F)cc(C(F)(F)F)c2)[C@H]1c1ccc(CO)cc1`, for which the composite z-score was -0.46 in test [1]; 0.416 in test [2]; 0.822 in test [3]; -0.633 in test [5]; -1.32 in test [6]; -0.88 in test [7]. Besides, the composite z-score was -0.736 in test [8]; -0.439 in [9]; -0.575 in test [10]; -0.337 in test [11]; -0.488 in test [13]; -0.128 in test [14]. Moreover, the composite z-score was 0.401 in test [15]; 0.0437 in [16]; -0.155 in [17]; -0.247 in [18]; -0.0708 in test [19]; -0.141 in [20]. Also, the z-score in test [4] was -0.827 (inactive); in test [12], -0.195.
Regarding `C=CCNC(=O)[C@H]1[C@@H]2C(=O)O[C@@H](c3ccccc3)[C@@H](c3ccccc3)N2[C@@H](c2ccc(O)cc2)[C@]12C(=O)N(C(=O)OCCOC)c1ccc(C#CCCO)cc12`, the composite z-score in [1] was 1.29; in test [2] it was 0.303; in test [3] it was 0.272; in [5], 1.18; in test [6], 0.713; in [7], -0.248. Further, the composite z-score in [8] was -0.0994; in test [9], -0.0705; in test [10] it was 0.681; in test [11], 0.889; in [13], -0.166; in test [14], 0.0387. The composite z-score in test [15] was 0.171; in [16], -0.185; in test [17], 0.0639; in test [18], -0.332; in test [19], 1.35; in test [20], 1.25. Further, the z-score was 0.271 (inactive) in test [4] and -0.605 in test [12].
For the compound `CC(C)CNC(=O)[C@@]1(c2ccc([N+](=O)[O-])cc2)CC(=O)N(CC23CC4CC(CC(C4)C2)C3)[C@@H]1c1ccc(CO)cc1I`, the composite z-score was determined as 1.13 in test [1]; 0.109 in test [2]; 0.0793 in test [3]; 1.04 in [5]; 1.3 in test [6]; 0.578 in test [7]. The composite z-score in test [8] amounted to 1.08; in [9], 0.808; in [10], 0.383; in [11], 1.39; in test [13], 0.539; in test [14] it was 0.404. In addition, the composite z-score in [15] was -0.111; in test [16], -0.0587; in test [17], -0.0685; in test [18] it was -0.289; in [19], 0.798; in [20], 0.504. Besides, the z-score in [4] is -0.125 (inactive); in test [12] it was -3.18.
With `CCN(CC)c1ccc(N2CC=CC34O[C@@H]5C=CCCOC(=O)C5[C@H]3C(=O)N(CCCCCO)[C@@H]4C2=O)cc1` (stereo not given in full), the composite z-score was -0.144 in test [1]; -0.0409 in test [2]; 0.0109 in test [3]; -0.292 in test [5]; -0.139 in [6]; -0.76 in [7]. Besides, the composite z-score is -0.339 in test [8]; -0.182 in test [9]; 1.52 in test [10]; -0.668 in test [11]; -0.48 in test [13]; -1.15 in test [14]. Besides, the composite z-score in test [15] was -1.45; in test [16] it was -0.0721; in test [17], 0.0756; in [18], -0.025; in [19] it was 1.04; in test [20], -0.66. The z-score in test [4] is -0.779 (inactive); in [12] it was 0.348.
As to `COCCOC(=O)N1C(=O)[C@@]2(c3cc(C#CCNC(N)=O)ccc31)[C@H](c1ccc(O)cc1)N1[C@H](c3ccccc3)[C@H](c3ccccc3)OC(=O)[C@H]1[C@@H]2C(=O)Nc1nc2ccccc2s1`, the composite z-score in test [1] turned out to be 0.809; in test [2] it was 0.668; in test [3], 0.476; in test [5], 1.14; in test [6], 0.306; in test [7], 0.228. Further, the composite z-score was determined as 0.85 in [8]; 0.562 in test [9]; 0.815 in test [10]; 0.793 in test [11]; 0.691 in test [13]; 1.41 in test [14]. The composite z-score is 0.707 in [15]; -0.0242 in [16]; -0.0626 in test [17]; 0.167 in test [18]; 0.0164 in [19]; 1.1 in test [20]. Moreover, the z-score in test [4] is -0.564 (inactive); in [12], 0.171.
As to `CC(C)C(=C=CC[C@H](O)c1cccc(OCCO)c1)C[C@H](O)COCc1ccccc1`, the composite z-score is 0.845 in test [1]; -0.27 in test [2]; -0.154 in test [3]; 0.876 in test [5]; -0.376 in test [6]; -0.379 in [7]. The composite z-score in [8] is -0.0234; in test [9], 0.116; in [10] it was 0.405; in test [11], 0.0677; in test [13], -0.0641; in test [14], -0.53. Further, the composite z-score in test [15] is -0.981; in [16], -0.096; in [17] it was 0.0062; in test [18], 0.0308; in test [19], 1.14; in [20] it was 0.0589. In addition, the z-score in [4] was 0.102 (inactive); in test [12], -0.285.

The record behind these values is PubChem BioAssay.
